A549 viability: Nrf2 qHTS screen for inhibitors: counterscreen for cytotoxicity; A549 ARE-Fluc cells, CellTiter-Fluor viability, 18-24 h; Potency, µM (series often up to 46 µM), most hits filed as inhibitors; 0.16% of 390,000 active
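A549 ARE_Fluc cells in 5% FBS OPTI-MEM were exposed to compounds in concentration-response for 18-24 h at 37 deg C. Viability was read by CellTiter-Fluor fluorescence (Ex 405/Em 525) after 30 min, before the luciferase read.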
ATXN2 expr inh: Primary qHTS for Inhibitors of ATXN expression; HEK-293 ATXN2-luciferase reporter, luminescence, 24 h; Potency, µM (doses to about 57 µM), usual class: inhibitors; 0.72% of 360,000 active; also: nearly all actives have a fitted effect of over 55% in size
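qHTS (up to 57 uM final) was run with 24 h compound exposure of reporter cells at 37 °C. Each well was multiplexed: SteadyGlo luminescence measured ATXN2-luciferase expression after a fluorogenic Gly-Phe-AFC viability readout (25 uM final).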
Nrf2 block: Nrf2 qHTS screen for inhibitors; A549 ARE-Fluc reporter, luciferase luminescence, 18-24 h; Potency, µM (highest dose often 46 µM), actives largely listed as inhibitors; AID 504444, 2011; 2.1% of 360,000 active; also: nearly all actives have a fitted effect of over 60% in size
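Quantitative HTS in A549 cells stably bearing an antioxidant response element-firefly luciferase construct. Inhibition of Nrf2-driven transcription was scored by luminescence after 18-24 h of compound exposure at 37 °C.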
S2 tox: Viability Counterscreen for Primary qHTS for Inhibitors of ATXN expression. S2 cells (HEK-293 line with an ATXN2-luciferase reporter) viability, CellTiter-Fluor protease fluorescence, 24 h. Potency, µM (titrated, usually from 56.7 µM), hits mostly cytotoxic. AID 651635, 2014. 0.49% of 400,000 active; also: nearly all actives have a fitted effect of over 40% in size
Nrf2 activator: qHTS of Nrf2 Activators. AREc32 ARE-luciferase reporter (MCF7-derived line), luminescence, 24 h. Potency, µM (highest dose often 46.1 µM), actives largely listed as activators. 0.31% of 410,000 active. AID 624171, 2012; also: nearly all actives have a fitted effect of over 65% in size
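AREc32 cells carrying an ARE-driven firefly luciferase reporter were seeded at 1000 cells/well in OPTI-MEM with 5% FBS, then exposed to compound for 24 hr at 37 deg C. Luminescence was read with Steady-Glo after 30 min at RT.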
Hits are given with their value; [ ] = dose if it differs, or a comment. Most compounds without a hit are left out; they make up all but 2.9% or so of the library. Calls follow the shape of the dose curve; as a rule, active = well fitted curve in the direction sought with a large enough effect; inconclusive = small, poorly fitted or top-dose-only effect, or another doubt; inactive = no such curve, though single readings can be large; an effect the other way counts as inactive or inconclusive.

Results for COc1ccc(/C=C/c2cccc[n+]2C)c(O)c1 ?
A549 viability: inconclusive; Nrf2 block: inactive; S2 tox: inconclusive; Nrf2 activator: inactive

Results for CCc1nnc2c(N3CCN(c4cc(Cl)ccc4C)CC3)nc3ccccc3n12 ?
A549 viability: inactive; Nrf2 block: inactive; Nrf2 activator: inactive

How did Cc1cccc(C)c1OCC(=O)N[C@@H](Cc1ccccc1)[C@@H](O)C[C@H](Cc1ccccc1)NC(=O)[C@H](C(C)C)N1CCCNC1=O do in these assays?
ATXN2 expr inh: inconclusive; S2 tox: 32µM

What do the screens show for `CCCCN(C)C(=O)c1ccc2c(c1)N(Cc1ccc(F)cc1)C(=O)c1ccccc1S2(=O)=O`?
A549 viability: inconclusive; Nrf2 block: 16µM; Nrf2 activator: inactive

Results for CC[C@@H]1C(=O)N(C)c2cnc(Nc3ccc(C(=O)NC4CCN(C)CC4)cc3OC)nc2N1C1CCCC1 ?
ATXN2 expr inh: inactive

How did O=C(CNC(=O)c1ccc2ccccc2c1)OC(C(=O)Nc1cc(C(F)(F)F)ccc1Cl)c1ccccc1 (stereo unspecified) do in these assays?
A549 viability: inactive; Nrf2 block: inactive

What do the screens show for `CSc1cccc(NS(=O)(=O)c2ccc3c(c2)CCN3C(C)=O)c1`?
A549 viability: inactive; ATXN2 expr inh: inactive; Nrf2 block: inconclusive; S2 tox: inactive; Nrf2 activator: inactive

What do the screens show for `COc1ccc2oc3cc(C)[n+]([O-])c(-c4ccc(Br)cc4)c3c2c1`?
A549 viability: inconclusive; ATXN2 expr inh: inconclusive; Nrf2 block: 23µM; S2 tox: inconclusive; Nrf2 activator: inactive

What do the screens show for `O=C(COC(=O)c1c2c(nc3ccccc13)/C(=C/c1cccc([N+](=O)[O-])c1)CCC2)NC1CCS(=O)(=O)C1` (stereo unspecified)?
A549 viability: inactive; ATXN2 expr inh: inconclusive; Nrf2 block: 23.1µM; S2 tox: inactive; Nrf2 activator: inactive[9.22 µM]

Results for N#C/C(=C\c1ccccc1[N+](=O)[O-])c1nc(C2CC2)cs1 ?
A549 viability: inactive; ATXN2 expr inh: inactive; Nrf2 block: inconclusive; S2 tox: inactive; Nrf2 activator: 10µM

What do the screens show for `CCN(CC)C(=O)COC(=O)c1cc(-c2ccc(OC)cc2)nc2ccccc12`?
A549 viability: inactive; ATXN2 expr inh: inconclusive; Nrf2 block: 23.1µM; S2 tox: inconclusive; Nrf2 activator: inactive

How did Cc1ccc2[nH]c3c(NCc4ccccc4)ncnc3c2c1 do in these assays?
A549 viability: 18µM; ATXN2 expr inh: inconclusive; Nrf2 block: 5.2µM; S2 tox: inactive; Nrf2 activator: inactive

How did C=CCC[C@@H](Cc1ccc(F)cc1)C(=O)OC[C@@H](Cc1c[nH]c2ccccc12)NC(=O)[C@H](CC=C)CC(=O)N[C@H](CO)Cc1ccccc1 do in these assays?
A549 viability: inconclusive; ATXN2 expr inh: inconclusive; Nrf2 block: inconclusive; S2 tox: 25µM; Nrf2 activator: inactive

Results for Cc1ccc(S(=O)(=O)N2CCN(c3nc(-c4cccs4)nc4nc[nH]c34)CC2)cc1 ?
A549 viability: inactive; Nrf2 block: inactive

Results for Cc1cc(N2CCCC2)ccc1NC(=O)COc1cccc(C(F)(F)F)c1 ?
A549 viability: inactive; ATXN2 expr inh: inconclusive; Nrf2 block: 5.8µM; S2 tox: inactive; Nrf2 activator: inactive

What do the screens show for `CO[C@H]1[C@H](NC(=O)c2ccsc2)c2ccccc2C12CCN(Cc1cnn(C)c1C)CC2`?
S2 tox: inactive

Results for Cc1cc(SCC(=O)N/N=C/c2ccc(O)cc2O)c(C)cc1Br ?
A549 viability: inactive; ATXN2 expr inh: 18µM; Nrf2 block: 15µM; S2 tox: inactive; Nrf2 activator: inactive

How did COc1ccc(CC2C(=O)NC(C)C(=O)N(C)C3Cc4ccc(cc4)Oc4cc(ccc4O)CC(C(=O)NC(C)C(=O)NC(C)C(=O)N2C)N(C)C3=O)cc1 (stereo unspecified) do in these assays?
A549 viability: 2.31µM; ATXN2 expr inh: 0.238µM; Nrf2 block: 1.64µM; S2 tox: 0.0597µM; Nrf2 activator: inactive

Results for O=C(NCCc1nc2ccccc2n1Cc1ccccc1F)c1ccc(F)cc1 ?
A549 viability: inconclusive; Nrf2 block: 23.1µM; Nrf2 activator: inactive

What do the screens show for `CCOC(=O)C(=O)CCCCCCl`?
ATXN2 expr inh: inactive; S2 tox: inactive

Results for Cc1ccc(-c2c(C(=O)N3CCN(c4cccc(C)c4C)CC3)oc(=O)c3ccccc23)cc1 ?
A549 viability: inactive; ATXN2 expr inh: inactive; Nrf2 block: inactive; S2 tox: inactive; Nrf2 activator: inactive

Results for COc1cccc(-c2nc(NCc3cccnc3)c3ccccc3n2)c1O ?
A549 viability: inactive; ATXN2 expr inh: inactive; Nrf2 block: inactive; S2 tox: inactive; Nrf2 activator: inactive

What do the screens show for `O=C(NCCc1ccc(Cl)cc1)c1ccc(CS(=O)Cc2ccc(Cl)cc2)o1` (stereo unspecified)?
A549 viability: inconclusive; ATXN2 expr inh: inactive; Nrf2 block: 26µM; S2 tox: inactive; Nrf2 activator: inactive

How did c1ccc(CNCc2nnc(-c3cc4ccccc4[nH]3)s2)cc1 do in these assays?
A549 viability: inactive; Nrf2 block: inconclusive

Results for Cn1c(CSCc2ccc(F)cc2)nnc1SCC(=O)N1CCN(c2ccccc2)CC1 ?
A549 viability: inactive; ATXN2 expr inh: inactive; Nrf2 block: 13µM; S2 tox: inactive; Nrf2 activator: inactive

Results for CC(C)(C)n1nnnc1C(c1cccs1)N1CCN(c2ccccc2)CC1 (stereo unspecified) ?
A549 viability: inconclusive; ATXN2 expr inh: inactive; Nrf2 block: 23µM; S2 tox: inactive; Nrf2 activator: inactive

What do the screens show for `Cc1cc(N2CCN(S(=O)(=O)c3ccccc3)CC2)c2ccccc2n1`?
A549 viability: inactive; ATXN2 expr inh: inactive; Nrf2 block: 21µM; S2 tox: inconclusive; Nrf2 activator: inactive

Results for c1ccc(COc2ncnc3c2ncn3CCCNC2CCN(Cc3ccccc3)CC2)cc1 ?
ATXN2 expr inh: 25µM; Nrf2 activator: inactive

How did COc1ccc(Br)cc1CNC(=O)c1cnc2sc(N3CCC(C)CC3)nn2c1=O do in these assays?
A549 viability: inactive; ATXN2 expr inh: inactive; Nrf2 block: inconclusive; S2 tox: inactive; Nrf2 activator: inactive

What do the screens show for `CCOc1ccc(Sc2cc(C(=O)NCc3ccc(F)cc3)c3ccccc3n2)cc1`?
A549 viability: inactive; ATXN2 expr inh: inactive; S2 tox: inactive; Nrf2 activator: inactive

Results for CC(=O)c1cc2ccc(O)cc2oc1=O ?
A549 viability: inactive; Nrf2 block: inactive; Nrf2 activator: inactive

What do the screens show for `O=C(Nc1ccc(NC(=S)NC(=O)c2ccccc2Cl)cc1)c1cccc(Cl)c1`?
A549 viability: inactive; ATXN2 expr inh: inactive; Nrf2 block: 18.4µM; S2 tox: inconclusive; Nrf2 activator: inactive

Results for c1ccc(CNc2nc(-c3ccccn3)nc3ccccc23)cc1 ?
A549 viability: inactive; ATXN2 expr inh: inconclusive; Nrf2 block: 16µM; S2 tox: inactive; Nrf2 activator: inactive
